Assay results reported in ChEMBL document CHEMBL3988442, “University of Dundee, Small-Polar-MMV Screening Library” (2021).
In all, about 69,000 compounds went through this assay and about 1,000 (1.4%) showed an effect of 50% or more. Many of the other results were omitted from the sample, so strong results are more common in it than they were.

Tested on: Leishmania donovani
Test: Leishmania intramacrophage assay
Format: functional, organism-based
Design: scale not given: in the data most compounds retested in dose-response had high values

SMILES: COc1cc(Cl)cc(CN2CCCC(N3CCCC3)C2)c1OC (configuration not stated)
- Percent Effect (30.3 µM, […]): 12.54%

SMILES: COc1cc(CN2CC[C@@H](N3CCCCCC3)[C@H](O)C2)cc(Cl)c1OC
- Percent Effect (30.3 µM, […]): 50.85%

SMILES: COCCC(=O)N1CCC2(CCN(Cc3ccc(OC)c(F)c3)C2)C1 (configuration not stated)
- Percent Effect (30.3 µM, […]): -20.78%

SMILES: CC(=O)NCc1ccc(C(=O)N2CCCc3c(F)ccc(C)c32)cc1
- Percent Effect (30.3 µM, […]): 35.68%

SMILES: CNC(=O)c1ccnc(CC2COc3c(cccc3OC)C2)c1 (configuration not stated)
- Percent Effect (30.3 µM, […]): -40.6%

SMILES: COc1cccc2c1OCC(Cc1cc(C(=O)N3CCCC3)ccn1)C2 (configuration not stated)
- Percent Effect (30.3 µM, […]): 20.15%

SMILES: COc1cccc2c1OCC(Cc1cc(C(N)=O)ccn1)C2 (configuration not stated)
- Percent Effect (30.3 µM, […]): 69.64%

SMILES: CCOc1ncccc1CNC(=O)Nc1ccccc1
- Percent Effect (30 µM): -12.58%

SMILES: COc1nn(C)cc1-c1nnc(SCc2cccnc2)n1C
- Percent Effect (30.3 µM, […]): -1.752%

SMILES: CC(C)=CCC1(C(=O)O)CCCN(CCC(=O)NC2CC2)C1 (configuration not stated)
- Percent Effect (30.3 µM, […]): 0.5122%

SMILES: CCN(CC)C(=O)c1nc2c(s1)CCN(Cc1cccc(OC)c1)CC2.O=C(O)C(F)(F)F
- Percent Effect (30.3 µM, […]): -7.279%

SMILES: COc1ccccc1OCCN(C)c1cc(C)nc(N)n1
- Percent Effect (30.3 µM, […]): 6.974%

SMILES: Cc1cc(N(C)CCOc2ccccc2F)nc(N)n1
- Percent Effect (30.3 µM, […]): 60.08%

SMILES: COc1ccc(OCCN(C)c2cc(C)nc(N)n2)cc1
- Percent Effect (30.3 µM, […]): 6.601%

SMILES: Cc1nc(C2CCCN2CC(=O)Nc2cc(C(C)(C)C)nn2C)no1 (configuration not stated)
- Percent Effect (30 µM): 12.3%

SMILES: CC(C)n1cnnc1CN(C)CC1CCCNC1 (configuration not stated)
- Percent Effect (30.3 µM, […]): 32.72%

SMILES: Cl.N#Cc1ccc(NC(=O)C2CSCN2)cc1 (configuration not stated)
- Percent Effect (30.3 µM, […]): 0.03454%

SMILES: CS(=O)(=O)NCCC1CN(Cc2ccccc2F)CCO1 (configuration not stated)
- Percent Effect (30.3 µM, […]): 18.65%

SMILES: OC1(Cn2ccnc2)CCN(C[C@]2(O)CCCN3CCCC[C@@H]32)CC1
- Percent Effect (30.3 µM, […]): -28.91%

SMILES: CC(C(=O)Nc1cccc(Cl)c1SC(F)F)S(C)(=O)=O (configuration not stated)
- Percent Effect (30.3 µM, […]): 58.19%

SMILES: O=C(NCCO)Nc1cccc(Cl)c1SC(F)F
- Percent Effect (30 µM, 30.03 µM): -27.47%

SMILES: CC(=O)NCCNC(=O)Nc1cccc(Cl)c1SC(F)F
- Percent Effect (30.3 µM, […]): 17.25%

SMILES: CC(C)Cc1cc(C(=O)NCCn2nc3ccccn3c2=O)[nH]n1
- Percent Effect (30.3 µM, […]): 7.621%

SMILES: Cc1noc([C@H]2C[C@H]3CN(C(=O)C4CCOCC4)CC[C@@H]3O2)n1
- Percent Effect (30.3 µM, […]): 60.92%

SMILES: c1ccc(CN2CCC(CNc3ncnc4c3CCNCC4)CC2)cc1
- Percent Effect (30.3 µM, […]): -23.91%

SMILES: CCNC(=O)c1ccnc(N2CCCC(COc3ccccc3C)C2)c1 (configuration not stated)
- Percent Effect (30.3 µM, […]): 33.05%

SMILES: CC(Nc1ncnc2c1CCNC2)c1ccc2c(c1)CCCC2 (configuration not stated)
- Percent Effect (30.3 µM, […]): 82.26%

SMILES: CNC(=O)c1cc2c(nc1NCC1CC1)CCNCC2
- Percent Effect (30.3 µM, […]): -29.9%

SMILES: O=C1CC(c2cccnc2)c2c(c(C(=O)O)cn2-c2cccc(F)c2)N1 (configuration not stated)
- Percent Effect (30.3 µM, […]): 52.29%

SMILES: c1cc2nc(C3CCNCC3)nn2cc1NC1CCC1
- Percent Effect (30.3 µM, […]): 33.34%

SMILES: COCCNc1nc2c(c(NCC3CCOC3)n1)CCNCC2 (configuration not stated)
- Percent Effect (30.3 µM, […]): 32.27%

SMILES: CC(=O)Nc1nc(CNc2ccccc2CCC(F)(F)F)cs1
- Percent Effect (30.3 µM, […]): -4.538%

SMILES: CS(=O)(=O)N1CCC[C@]2(C[C@@H](Oc3ncccc3F)CO2)C1.O=C(O)C(F)(F)F
- Percent Effect (30 µM, 30.03 µM): 22.25%

SMILES: O=C(CCN1CCCC(CO)(CC2CC2)C1)NCc1cccc(Cl)c1 (configuration not stated)
- Percent Effect (30.3 µM, […]): 10.86%

SMILES: Cc1ncc(CN(C)C2CCCN(CCc3ccccc3)C2)n1C (configuration not stated)
- Percent Effect (30.3 µM, […]): 22.06%

SMILES: Cc1cc(N2CCC(N(C)C(=O)c3ccccc3F)CC2)nc(C)n1
- Percent Effect (30.3 µM, […]): 35.99%

SMILES: COc1ccc(CN2C[C@@H](CN(C)C)[C@@H](CO)C2)cc1OC
- Percent Effect (30.3 µM, […]): 51.5%

SMILES: O=C(c1ccc(F)c(F)c1)N1CCC[C@]2(C[C@@H](OCC3CC3)CO2)C1
- Percent Effect (30.3 µM, […]): 53.63%

SMILES: CC(=O)N1CCC(c2cncc(N3CCC(O)C3)n2)CC1 (configuration not stated)
- Percent Effect (30.3 µM, […]): 8.685%

SMILES: CNS(=O)(=O)c1ccc(CNC(=O)N(C)CC(C)C)cc1
- Percent Effect (30.3 µM, […]): 72.03%

SMILES: CN(C)CC1(O)CCCN(c2noc(-c3ccccc3)n2)CC1 (configuration not stated)
- Percent Effect (30.3 µM, […]): 2.473%

SMILES: Cc1ccc2c(n1)N(CCN(C)C)CCN(C(=O)c1ccc[nH]1)C2.O=C(O)C(F)(F)F.O=C(O)C(F)(F)F
- Percent Effect (30 µM, 30.03 µM): 20.64%

SMILES: CCOc1cc(-c2cc(=O)n3c(n2)CCCCC3)ccc1O
- Percent Effect (30.3 µM, […]): -28.99%

SMILES: CCS(=O)(=O)N1CCCC2(CCCN2Cc2cccc(F)c2)C1.O=C(O)C(F)(F)F (configuration not stated)
- Percent Effect (30.3 µM, […]): 12.48%

SMILES: O=C1CC(c2cccnc2)c2c(c(C(=O)O)cn2-c2ccc(Cl)cc2)N1 (configuration not stated)
- Percent Effect (30.3 µM, […]): 19.15%

SMILES: COc1ccc(C(CNS(=O)(=O)c2cn(C)nc2C)N2CCCC2)cc1.Cl (configuration not stated)
- Percent Effect (30.3 µM, […]): 23.75%

SMILES: COc1ccc(-c2cc(CNc3ncnc4c3CCNCC4)no2)cc1
- Percent Effect (30.3 µM, […]): 66.16%

SMILES: CC(=O)c1ccc(N2CCCC(CO)(Cc3ccccc3C)C2)nc1 (configuration not stated)
- Percent Effect (30.3 µM, […]): 44.66%

SMILES: CC(Nc1nc(-c2ccncc2)nc2c1CCNC2)c1ccccc1 (configuration not stated)
- Percent Effect (30.3 µM, […]): 41.34%

SMILES: O=C(c1ccc(-c2ccccc2)[nH]c1=O)N1CCN(C2CC2)CC1
- Percent Effect (30.3 µM, […]): 25.14%

SMILES: Cc1noc(C)c1CN(C)C(=O)Cn1c(=O)n(C)c2ccccc21
- Percent Effect (30.3 µM, […]): 12.61%

SMILES: Cc1ccc(CC(=O)NCC(O)c2ccc(Cl)cc2Cl)cn1 (configuration not stated)
- Percent Effect (30.3 µM, […]): -16.89%
